Reference: PubChem BioAssay (Tox21)
Records with an inconclusive call do not appear. Entries that show only a call come without a potency. The source made the active and inactive calls. The call rests on the fitted dose curve.

Experiment: G protein-coupled receptor (GPCR) small molecule agonists, calcium flux assay: HEK293 wild type cell line counter screen (AID 1920065)
Conditions: HEK293 WT calcium flux, fluorescence, agonist mode; series mostly up to 57.6 µM
Summary of the method: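 Tox21 10K compounds, 15 concentrations each in triplicate, pin-transferred in DMSO onto dye-loaded cells; kinetic read at 480/540 nm for 3 min, 1 s intervals.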

| SMILES | Potency | activation |
| --- | --- | --- |
| CC[N+](C)(CC)CCOC(=O)C1c2ccccc2Oc2ccccc21 | inactive |  |
| C/C=C1/C(=O)C[C@H]2[C@@H]3CCC4=CC(=O)CC[C@]4(C)[C@H]3CC[C@]12C | inactive |  |
| O=C(NN1CCCC1)NS(=O)(=O)c1ccc(Cl)cc1 | inactive |  |
| CCCNCCC | inactive |  |
| O=C1CC[C@@H](C(=O)O)N1 | inactive |  |
| C1C2OC2C2C1C1CC2C2OC12 (stereo not given) | inactive |  |
| Cc1ccc(C#N)cc1 | inactive |  |
| CC[C@@]1(c2ccccc2)NC(=O)N(C)C1=O | inactive |  |
| CC[C@H]1O[C@]2(CC[C@@H]1C)C[C@@H]1C[C@@H](C/C=C(\C)C[C@@H](C)/C=C/C=C3\CO[C@@H]4[C@H](O)C(C)=C[C@@H](C(=O)O1)[C@]34O)O2 | inactive |  |
| O=CNc1ccccc1 | inactive |  |
| FC(F)(Cl)C(F)(Cl)Cl | inactive |  |
| CCN(C(=O)N(CC)c1ccccc1)c1ccccc1 | inactive |  |
| CCCCCC/C=C/C=O | inactive |  |
| CCCCCCCCCCO[C@@H]1O[C@H](CO)[C@@H](O)[C@H](O)[C@H]1O | inactive |  |
| CC(C)COC(=O)CCCCC(=O)OCC(C)C | inactive |  |
| CCOc1ccc(NC(=O)CC(C)=O)cc1 | inactive |  |
| CCOC(=O)CC(=O)c1ccccc1 | inactive |  |
| NCCCC(N)(C(=O)O)C(F)F (stereo not given) | inactive |  |
| Cc1ccccc1Br | inactive |  |
| CCCCCCCCS(=O)(=O)O | inactive |  |

| SMILES | Potency | activation |
| --- | --- | --- |
| CCOC(=O)[C@@](C)(N)Cc1ccc(O)c(O)c1 | inactive |  |
| CC1(C)SC(C)(C)SC(C)(C)S1 | inactive |  |
| NCCCCCCNCCCCCCN | inactive |  |
| CCN(CC)CCNC(C(=O)OCCC(C)C)c1ccccc1 (stereo not given) | inactive |  |
| Oc1cc2ccccc2c2ccccc12 | inactive |  |
| CCCCCCC(C)Nc1ccc(Nc2ccccc2)cc1 (stereo not given) | inactive |  |
| CCCCCCCCCCCCCOC(=O)CCSCCC(=O)OCCCCCCCCCCCCC |  | -0.388% [at 11.8 µM] (inactive) |
| CC(C)(C)C(=O)CCc1ccc(Cl)cc1 | inactive |  |
| CC(C)COC(=O)COc1ccc(Cl)cc1Cl | inactive |  |
| C=C(C)c1cccc(C(=C)C)c1 | inactive |  |
| CC(C)(C)C1CCCCC1=O (stereo not given) | inactive |  |
| COC(=O)CC(=O)C(C)(C)C | inactive |  |
| CC(C)NCC(O)c1cc(O)cc(O)c1 (stereo not given) | inactive |  |
| O=C=NCC1CCCC(CN=C=O)C1 (stereo not given) | inactive |  |
| NNc1nc(-c2ccccc2)cs1 | inactive |  |
| O=Cc1cc(O)ccc1Br | inactive |  |
| Cc1ccc(C)c([N+](=O)[O-])c1 | inactive |  |
| CCN(CC)C(=O)c1ccc(O)c(OC)c1 | inactive |  |
| Cc1cccc(NC(=S)N(C)C)c1 | inactive |  |
| COc1ccc(OC)c(Cl)c1 | inactive |  |

Experiment: p53 small molecule agonists, cell-based qHTS assay with human liver microsomes: qHTS cell viability counter screen (AID 1963579); further: nearly all actives have a fitted effect of over 45% in size; further: potency means the concentration at half of the fitted maximal effect
Conditions: p53RE-bla HCT-116 viability, ATP luminescence, 16 h, HLM; series mostly up to 66 µM
Summary of the method: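 p53RE-bla cells (4,000/well) were pre-incubated 5 h at 37 C, then given compounds in DMSO plus human liver microsomes (0.5 mg/mL final) and NADPH (0.5 mg/mL final) for 16 h at 37 C. Viability was read by CellTiter-Glo luminescence.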

| SMILES | Potency | activity change, negative = cytotoxicity |
| --- | --- | --- |
| CC[N+](C)(CC)CCOC(=O)C1c2ccccc2Oc2ccccc21 | inactive |  |
| C/C=C1/C(=O)C[C@H]2[C@@H]3CCC4=CC(=O)CC[C@]4(C)[C@H]3CC[C@]12C | inactive |  |
| O=C(NN1CCCC1)NS(=O)(=O)c1ccc(Cl)cc1 | inactive |  |
| CCCNCCC | inactive |  |
| O=C1CC[C@@H](C(=O)O)N1 | inactive |  |
| C1C2OC2C2C1C1CC2C2OC12 (stereo not given) | inactive |  |
| Cc1ccc(C#N)cc1 | inactive |  |
| CC[C@@]1(c2ccccc2)NC(=O)N(C)C1=O | inactive |  |
| CC[C@H]1O[C@]2(CC[C@@H]1C)C[C@@H]1C[C@@H](C/C=C(\C)C[C@@H](C)/C=C/C=C3\CO[C@@H]4[C@H](O)C(C)=C[C@@H](C(=O)O1)[C@]34O)O2 | inactive |  |
| O=CNc1ccccc1 | inactive |  |
| FC(F)(Cl)C(F)(Cl)Cl | inactive |  |
| CCN(C(=O)N(CC)c1ccccc1)c1ccccc1 | inactive |  |
| CCCCCC/C=C/C=O | inactive |  |
| CCCCCCCCCCO[C@@H]1O[C@H](CO)[C@@H](O)[C@H](O)[C@H]1O | inactive |  |
| CC(C)COC(=O)CCCCC(=O)OCC(C)C | inactive |  |
| CCOc1ccc(NC(=O)CC(C)=O)cc1 | inactive |  |
| CCOC(=O)CC(=O)c1ccccc1 | inactive |  |
| NCCCC(N)(C(=O)O)C(F)F (stereo not given) | inactive |  |
| Cc1ccccc1Br | inactive |  |
| CCCCCCCCS(=O)(=O)O | inactive |  |

| SMILES | Potency | activity change, negative = cytotoxicity |
| --- | --- | --- |
| CCOC(=O)[C@@](C)(N)Cc1ccc(O)c(O)c1 | inactive |  |
| CC1(C)SC(C)(C)SC(C)(C)S1 | inactive |  |
| NCCCCCCNCCCCCCN | inactive |  |
| CCN(CC)CCNC(C(=O)OCCC(C)C)c1ccccc1 (stereo not given) | inactive |  |
| Oc1cc2ccccc2c2ccccc12 | 10.2 µM (active) |  |
| CCCCCCC(C)Nc1ccc(Nc2ccccc2)cc1 (stereo not given) | 40.8 µM (active) |  |
| CCCCCCCCCCCCCOC(=O)CCSCCC(=O)OCCCCCCCCCCCCC |  | -3.75% [at 13.5 µM] (inactive) |
| CC(C)(C)C(=O)CCc1ccc(Cl)cc1 | inactive |  |
| CC(C)COC(=O)COc1ccc(Cl)cc1Cl | inactive |  |
| C=C(C)c1cccc(C(=C)C)c1 | inactive |  |
| CC(C)(C)C1CCCCC1=O (stereo not given) | inactive |  |
| COC(=O)CC(=O)C(C)(C)C | inactive |  |
| CC(C)NCC(O)c1cc(O)cc(O)c1 (stereo not given) | inactive |  |
| O=C=NCC1CCCC(CN=C=O)C1 (stereo not given) | inactive |  |
| NNc1nc(-c2ccccc2)cs1 | inactive |  |
| O=Cc1cc(O)ccc1Br | inactive |  |
| Cc1ccc(C)c([N+](=O)[O-])c1 | inactive |  |
| CCN(CC)C(=O)c1ccc(O)c(OC)c1 | inactive |  |
| Cc1cccc(NC(=S)N(C)C)c1 | inactive |  |
| COc1ccc(OC)c(Cl)c1 | inactive |  |
